Rows were chosen to be rich in hits. Some 6.5% of all compounds tested hit in one or more screens of this group.
Vaccinia mCherry – qHTS for Stage-Specific Inhibitors of Vaccinia Orthopoxvirus: mCherry Reporter Primary qHTS; Potency, µM (top dose mostly 36.5 µM), actives largely listed as inhibitors; Vaccinia virus mCherry reporter infection, fluorescence; actives 0.63% (n = 310,000); calls by dose curve; tested in A549 cells; also: nearly all actives have a fitted effect of over 35% in size
LASV entry inh – qHTS for Inhibitors of binding or entry into cells for Lassa Virus. Lassa virus pseudotype entry inhibition, cell reporter. Potency, µM (highest dose often 37.9 µM), actives largely listed as inhibitors. actives 1.2% (n = 300,000). AID 540256, 2011; calls by dose curve; tested in HEK293 cells; also: nearly all actives have a fitted effect of over 50% in size
HCMV antiviral – qHTS Assay for inhibitors of the human cytomegalovirus (HCMV); AID 1259415, 2018; HFF cells, HCMV-luciferase reporter, 72 h; active compounds read low; actives 4.5% (n = 410,000); activity change, negative = inhibition, % at 57.5 µM; in the data active = activity change below about -60%; inconclusive = no clear call, values can overlap the other calls; inactive = above about -39%
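Human foreskin fibroblasts infected with luciferase-reporter HCMV at MOI 1 PFU/cell, compounds at two doses. Luciferase measured 72 h post infection; normalized to buffer-only basal and Salinomycin (10uM) controls.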
FMDV antiviral – High Throughput Screening for Foot and Mouth Disease Virus Antivirals | FMDV antiviral cell-based qHTS | Potency, µM (highest dose often 57.9 µM), hits mostly inhibitors | actives 1.2% (n = 410,000); calls by dose curve; tested in HEK293T cells; also: read-out not given here; nearly all actives have a fitted effect of over 45% in size
VACV Venus inh – qHTS for Stage-Specific Inhibitors of Vaccinia Orthopoxvirus: Venus Reporter Primary qHTS | Vaccinia virus Venus reporter expression, fluorescence | Potency, µM (titrated, usually from 36.5 µM), most hits filed as inhibitors | actives 0.46% (n = 330,000) | AID 720580, 2013; calls by dose curve; tested in A549 cells; also: nearly all actives have a fitted effect of over 30% in size
MARV entry inh – qHTS for inhibitors of binding or entry into cells for Marburg Virus; Potency, µM (highest dose often 37.8 µM), most hits filed as inhibitors; actives 1.8% (n = 300,000); Marburg virus pseudotyped entry inhibition, cell reporter; calls by dose curve; tested in HEK293 cells
Numbers stand for hits; - = inactive; ? = inconclusive; . = no result shown; + = active, no number; [ ] = another dose, or the depositor's remark.

SMILES	Vaccinia mCherry	LASV entry inh	HCMV antiviral	FMDV antiviral	VACV Venus inh	MARV entry inh
CCOC(=O)c1ccc(N2C(=O)c3n[nH]c(-c4cccs4)c3C2c2ccc(CC)cc2)cc1 (stereo unspecified)	?	?	-99	?	?	?
O=C(CN1CCN(C(=O)C2CC2)CC1)Nc1ccc(Cl)cc1F	-	?	-	-	-	-
Cc1cccc(N2CCN(C(=O)c3cn(C)c(=O)c4c3c3ccccc3n4C)CC2)c1C	.	6.51µM	-	-	.	?
O=C(Nc1cccc(NC(=O)c2ccccc2Cl)c1)c1ccc([N+](=O)[O-])o1	7.9µM	?	-98	-	?	?
C=C1C[C@@]2(C)CCCC3=CC(=O)C=C[C@@]32Oc2ccccc21	.	.	-	.	.	.
CC(C)(C)OC(=O)N1CCN(C(=O)Cn2cc(CCO)nn2)CC1	-	.	-	-	-	.
O=c1cc(-c2ccccc2Br)[nH]c2ccccc12	.	.	-90	.	.	.
CCCCn1c(SCC(=O)Nc2cc(NC(=O)c3ccco3)ccc2C)nc2ccccc2c1=O	.	?	-76.0	-	.	?
Nc1ccc2c(c1)OC1(CCCC1)O2	-	16µM	-86	1.4µM	-	?
CCOC(=O)c1ccccc1NC(=O)N1CCc2c(sc(C)c2CC)C1c1ccccc1 (stereo unspecified)	-	-	-	-	-	.
CCOc1ccc(-c2nc(C#N)c(N3CCN(CC)CC3)o2)cc1	.	-	-	-	.	-
COc1ccc(NC(=O)Cn2c(=O)n(-c3ccc(CC(=O)NCc4ccco4)cc3)c(=O)c3ccccc32)cc1	-[7.34 µM]	.	-63	-	-[7.34 µM]	.
O=C(Nc1cccc(S(=O)(=O)N2CCCC2)c1)c1ccc2c(c1)OCO2	-	-	-	-	-	-
CC(C)CCNc1nc(N)c([N+](=O)[O-])c(N2CCCCCC2)n1	.	.	-94	?	.	.
NC(=O)c1nsc(C(=O)N(c2cccc(F)c2)C(C(=O)NCc2ccccc2)c2ccc(O)cc2)c1N (stereo unspecified)	-	?	-	-	-	?
Cc1cc(-n2c(C)cc(C(=O)CSc3nc(N)cc(=O)[nH]3)c2C)no1	-[7.34 µM]	.	?	?	-[7.34 µM]	.
CCOc1ccc(-c2nc(C#N)c(N3CCN(C)CC3)o2)cc1	-	?	-61	-	-	-
Cc1ncc2c(c1CNS(=O)(=O)N(C)C)CCN(C(=O)c1c(F)cccc1F)C2	-	.	.	-	-	.
Cc1ccc(-c2cnc(C3CC3)o2)cc1S(=O)(=O)Nc1cccc(C#N)c1	-	-	-84	-	-	.
O=C(NCC1(N2CCOCC2)CCCCC1)c1cnn(-c2nccc(-c3ccco3)n2)c1C1CC1	-	.	.	-	-	.
Cc1nn(CC(=O)NCCc2ccc(Cl)cc2)c(=O)c2cccn12	-[7.34 µM]	.	-	-	-[7.34 µM]	.
Cc1c(OCC(=O)NCCCN2CCCC2=O)ccc2c3c(c(=O)oc12)CCC3	.	.	?	-	.	.
O=S(=O)(Nc1nc2ccccc2nc1Nc1cccc(S(=O)(=O)N2CCCCC2)c1)c1ccccc1	11.2µM	?	-82.7	?	?	?
CCc1nc(C)cn1S(=O)(=O)c1ccc([N+](=O)[O-])cc1	-	-	-	-	-	-
CCc1c(C)sc2c1CCN(Cc1ccccc1F)C2c1ccccc1 (stereo unspecified)	-	?	-105	?	-	.
SMILES	Vaccinia mCherry	LASV entry inh	HCMV antiviral	FMDV antiviral	VACV Venus inh	MARV entry inh
CCN(CC)CCCOc1cc2nc(N3CCCN(C)CC3)nc(NC3CCN(C)CC3)c2cc1OC	7.08µM	.	.	.	10µM	.
CCOC(=O)N1CCN(C(=O)CSc2nc3ccccc3c(=O)n2-c2ccccc2)CC1	.	8.9µM	-	?	-	-
NC(=O)c1nsc(C(=O)N(c2ccc3c(c2)OCCO3)C(C(=O)NCC2CCCO2)c2ccc(F)cc2)c1N (stereo unspecified)	-	?	-74	-	-	?
COc1ccc(C(O)C(CN2CCOCC2)c2ccccc2)cc1F (stereo unspecified)	.	-	-	-	.	-
COc1ccc(N2CCc3c(C)nc4c(OC)cc(OC)cc4c32)cc1	?	?	-107.8	?	?	?
CC(Nc1ccccc1N1CCCCC1)C(=O)N1CCc2ccccc21 (stereo unspecified)	-	-	-70	?	-	-
CCOc1ccc(NC(=O)c2ccc(F)c(S(=O)(=O)NCc3ccc4c(c3)OCO4)c2)cc1	?	-	-81	?	?	.
O=C(Nc1ccccn1)c1ccc(Cl)c(S(=O)(=O)N2CCc3ccccc32)c1	.	.	-93	25µM	.	.
COc1ccc(-c2csc3nc(C)n(-n4cccc4)c(=O)c23)cc1	.	?	-61.6	-	-	-
O=C(Nc1ccc2c(c1)OCO2)c1cc(-c2ccc(O)cc2)on1	-	-	-	-	-	7.94µM
[O-][n+]1onc2c1CCc1c-2nn(-c2ccccc2Cl)[n+]1[O-]	1µM	?	-100	.	1.3µM	?
COc1ccc(OC)c(-c2cc(Cl)c3c(c2)CC(CNC(=O)c2coc4c2C(=O)CCC4)O3)c1 (stereo unspecified)	-	.	.	-	-	.
CC(C)=CCC(C)(C)/C=N/NC(N)=O	-	?	-	-	-	-
Cc1nn(Cc2ccccc2)c(C)c1NC(=O)c1noc2c1CCc1ccccc1-2	?	.	.	?	?	-
Cn1c2c(c(=O)[nH]c1=O)C(c1cccc(O)c1)C1=C(N2)c2ccccc2C1=O (stereo unspecified)	?	?	-100	?	-	?
Cc1cn([C@H]2C[C@H](O)[C@@H](CCC(=O)NCc3ccccc3)O2)c(=O)[nH]c1=O	+	.	-	-	?	.
CC1CN(CCC(=O)N2CCCC(C(=O)c3nccn3C)C2)Cc2cc(Cl)ccc2O1 (stereo unspecified)	-	.	.	-	-	.
COc1cc2c(cc1/C=C/[N+](=O)[O-])OCO2	?	?	-108	14µM	?	?
CCCc1ccc2ccc3ccccc3c2n1	-	.	-	-	-	.
Cc1cc(C)c(S(=O)(=O)NCc2ccc3c(c2)OCO3)cc1C	.	.	-	-	.	.
O=c1nc2n(-c3ccccc3F)c3ccccc3cc-2c(=O)[nH]1	-	?	-	-	-	-
CC(C)c1ccc(NC2=NCC(=O)N2Cc2cccs2)cc1	-	?	-60	-	-	?
O=S1(=O)CCOC[C@H](Cc2ccccc2)N1Cc1ccc(F)cc1	-	.	-67	-	?	.
CC(=O)NC1=C(N2CC2C)C(=O)C(NC(C)=O)=C(N2CC2C)C1=O (stereo unspecified)	-	-	-	-	-	-
NC(CC(=O)NC(c1ccccc1)(c1ccccc1)c1ccccc1)C(=O)O (stereo unspecified)	-	-	-69	-	-	-
COc1cccc(N2CCN(c3ccc4nnc(CCC(=O)Nc5ncccc5C)n4n3)CC2)c1	-	?	-	-	-	-
O=C(NCc1ccc2c(c1)OCO2)[C@H]1[C@H](CO)[C@H]2Cn3c(cccc3=O)[C@@H]1N2Cc1ccccc1	.	.	-	.	.	.
